Experimental data as given in PubChem BioAssay AID2625 (National Center for Advancing Translational Sciences (NCATS), 2010).
Inconclusive results are not listed. Unmarked numbers belong to inactive results. Activity calls are given as the source filed them. The call rests on the fitted dose curve; in most records, active means well fitted curve in the direction sought with a large enough effect; inconclusive means small, poorly fitted or top-dose-only effect, or effect the other way, or another doubt; inactive means no such curve, though single readings can be large or run the other way.

target: Pyruvate kinase PKLR (Homo sapiens) (UniProt P30613); assay: Secondary LDH Assay for Activators of Human Liver Pyruvate Kinase: for Probe SAR; conditions: purified hPK-L, LDH-coupled NADH fluorescence kinetic; series mostly up to 58.2 µM; activity change, positive = activation: at the top concentration;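 further: 0% = uninhibited enzyme rate and 100% = full activation by fructose bisphosphate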
Sequence (P30613 whole entry, looked up): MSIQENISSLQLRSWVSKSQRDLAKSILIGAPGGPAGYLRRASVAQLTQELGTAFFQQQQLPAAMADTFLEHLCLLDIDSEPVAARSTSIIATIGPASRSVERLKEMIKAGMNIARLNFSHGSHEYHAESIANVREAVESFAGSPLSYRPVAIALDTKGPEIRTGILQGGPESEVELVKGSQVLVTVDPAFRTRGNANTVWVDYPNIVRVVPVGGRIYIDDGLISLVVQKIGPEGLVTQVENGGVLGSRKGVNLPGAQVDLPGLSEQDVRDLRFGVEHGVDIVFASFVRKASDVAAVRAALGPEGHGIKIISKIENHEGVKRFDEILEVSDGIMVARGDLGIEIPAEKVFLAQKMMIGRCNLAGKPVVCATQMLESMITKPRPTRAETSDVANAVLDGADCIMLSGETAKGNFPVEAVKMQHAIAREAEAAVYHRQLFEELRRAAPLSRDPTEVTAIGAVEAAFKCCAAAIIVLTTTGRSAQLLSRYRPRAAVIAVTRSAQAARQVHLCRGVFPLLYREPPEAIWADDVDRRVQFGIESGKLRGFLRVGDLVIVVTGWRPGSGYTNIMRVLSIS
From the text: NIH Chemical Genomics Center [NCGC]
Matthew G. Vander Heiden, M.D., Ph.D. [Harvard Medical School, 77 Avenue Louis Pasteur, Boston, MA 02115]
Human pyruvate kinase liver (hPK-L)enzyme was supplied as a highly purified (>95% pure) preparation from Harvard Medical School and a secondary assay was used to evaluate compounds. This assay couples the formation of pyruvate from hPK-R using lactate dehydrogenase (LDH) and NADH. The depletion of NADH is followed in a fluorescent-based kinetic assay that follows the formation of pyruvate to lactate, as catalyzed LDH. Pyruvate kinase substrates, PEP and ADP, were present in the assay at 0.1 mM and 4 mM respectively. In this kinetic assay initial rates were determined by following the fluorescence of NADH depletion.
NCGC Assay Protocol Summary:
Three uL of substrate mix (final concentration, 50 mM Tris-Cl pH 8.0, 200 mM KCl, 15 mM MgCl2, 0.1 mM PEP, 4.0 mM ADP, and 0.2 mM NADH) was dispensed into black-solid 1536 well plates. 23 nL of compounds were delivered by a pin tool and 1 uL of enzyme mix (final concentrations, 10 nM hPK-L and 1 uM of LDH) was added. Plates were immediately placed in ViewLux (Perkin Elmer) and NADH fluorescence was determined at 30 second exposure intervals for between 3 and 6 minutes. Data were normalized to the uninhibited and EC100 activation using known activators such as fructose-bis-phosphate.

| Structure (SMILES) | activity change, positive = activation | outcome |
| --- | --- | --- |
| COc1ccc(OC2=NS(=O)(=O)c3ccccc32)cc1 | -0.215% |  |
| N#Cc1ccc(NS(=O)(=O)c2ccc3c(c2)CCC(=O)N3)cc1 | -11.8% |  |
| O=C1c2ccccc2C(=O)N1Cc1cccnc1 | 0.301% |  |
| O=C1c2ccccc2C(=O)N1c1ccc2ncccc2c1 | -8.34% |  |
| Cc1ccc(NS(=O)(=O)c2ccc3c(c2)CCC(=O)N3)cc1 | 10.1% |  |
| Cc1ccc2nc(-c3ccc(C)o3)c(NC3CCCC3)n2c1 | -8.15% |  |
| O=C1c2ccccc2C(=O)N1c1cccc2cnccc12 | -12.8% |  |
| CN(C)c1cccc(S(=O)(=O)N2CCCN(S(=O)(=O)c3ccc4c(c3)OCCO4)CC2)c1 | 16.8% |  |
| Cc1ccc(NS(=O)(=O)c2ccc3c(ccn3C)c2)cc1C | 2.79% |  |
| O=S1(=O)N=C(Oc2ccccc2)c2ccccc21 | -9.46% [at 82.8 µM] |  |
| O=C1c2ccccc2C(=O)N1Cc1ccncc1 | -2.36% |  |
| Cc1cc(NS(=O)(=O)c2ccc3c(c2)CCC(=O)N3)ccc1Cl | -14.1% |  |
| O=C1c2ccccc2C(=O)N1c1ccccn1 | -8.63% |  |
| O=C1c2ccccc2C(=O)N1c1cccc(Cl)c1 | -11.2% |  |
| Cc1ccc(NS(=O)(=O)c2cc3c(cc2C)OCC(=O)N3)cc1C | -4.44% |  |
| Cc1ccc(NS(=O)(=O)c2ccc3c(c2)CCO3)cc1C | 7.65% |  |
| O=S(=O)(c1ccc2c(c1)OCCO2)N1CCN(S(=O)(=O)c2c(F)cccc2F)CC1 |  | inactive |
| Cc1ccc(NS(=O)(=O)c2cc3c(cc2N2CCCCC2)NC(=O)CC3)cc1C | -20.5% |  |
| Cc1ccc(NS(=O)(=O)c2ccc3c(c2)NC(=O)CO3)cc1C | 10.8% |  |
| Cc1ccc(-c2nc3cnccn3c2Nc2ccc(C(C)C)cc2)o1 | 9.88% |  |

| Structure (SMILES) | activity change, positive = activation | outcome |
| --- | --- | --- |
| Nc1cccc(S(=O)(=O)N2CCCN(S(=O)(=O)c3ccc4c(c3)OCCO4)CC2)c1 | 10.9% |  |
| O=C1CCc2cc(S(=O)(=O)Nc3ccncc3)ccc2N1 | 13.1% |  |
| Cc1ccc(NS(=O)(=O)c2cc3c(cc2Cl)CCC(=O)N3)cc1Cl | 17.9% |  |
| CC(C)Nc1cccc(S(=O)(=O)N2CCCN(S(=O)(=O)c3ccc4c(c3)OCCO4)CC2)c1 | 10.6% |  |
| CNc1cccc(S(=O)(=O)N2CCCN(S(=O)(=O)c3ccc4c(c3)OCCO4)CC2)c1 | 21.3% |  |
| COc1ccccc1NS(=O)(=O)c1ccc2c(c1)CCC(=O)N2 | 3.29% |  |
| Cc1ccc(NS(=O)(=O)c2ccc3c(c2)CC(=O)N3C)cc1C | 1.64% |  |
| Cc1ccc(NS(=O)(=O)c2cc3c(cc2Br)NC(=O)CO3)cc1C | -0.908% |  |
| COc1ccc(Nc2c(-c3ccc(C)o3)nc3ccccn23)cc1 | -3.03% |  |
| Cc1ccc(NS(=O)(=O)c2cc3c(cc2N(C)C)NC(=O)CC3)cc1C | -12.2% |  |
| O=C1CCc2cc(Cl)c(S(=O)(=O)Nc3ccc(Cl)c(Cl)c3)cc2N1 | 19.4% |  |
| Cc1cccc(NS(=O)(=O)c2ccc3c(c2)CCC(=O)N3)c1 | 14.6% |  |
| CC(=O)Nc1ccc(S(=O)(=O)Nc2ccc(C)c(C)c2)cc1 | -3.58% |  |
| Cc1ccc(NS(=O)(=O)c2cc3c(cc2/C=C/c2ccccc2)NC(=O)CO3)cc1C | -5.92% |  |
| Cc1ccc(NS(=O)(=O)c2ccc3c(c2)CC(=O)N3)cc1C | 1.96% |  |
| COc1cc(F)c(S(=O)(=O)N2CCCN(S(=O)(=O)c3cccc(N)c3)CC2)c(F)c1 | 11.1% |  |
| COc1cccc(Cn2ncc3c4sc(S(C)=O)cc4n(C)c3c2=O)c1 (stereo not given) | -7.39% |  |
| O=S1(=O)N=C(Oc2ccccc2Cl)c2ccccc21 | 14.9% |  |
| O=C1c2ccccc2C(=O)N1c1cnc2ccccc2c1 | -5.53% |  |
| Cc1ccc(NS(=O)(=O)c2ccc3c(c2)C(Cl)(Cl)C(=O)N3)cc1C | -2.21% |  |
